Reference: ChEMBL document CHEMBL1961873, “Compounds: GSK PKIS; Assays: Nanosyn kinase panel” (2012)

How the values were obtained:
[1] = target: Mitogen-activated protein kinase 3 (Homo sapiens) (UniProt P27361); details: at 1 µM;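 further: values are mean percent inhibition of MAPK3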
[2] = target: SRSF protein kinase 3 (Homo sapiens) (UniProt Q9UPE1); details: at 0.1 µM
[3] = target: SRSF protein kinase 3 (Homo sapiens) (UniProt Q9UPE1); details: at 1 µM
[4] = target: Mitogen-activated protein kinase 14 (Homo sapiens) (UniProt Q16539); details: at 0.1 µM
[5] = target: Mitogen-activated protein kinase 14 (Homo sapiens) (UniProt Q16539); details: at 1 µM
[6] = target: Mitogen-activated protein kinase 11 (Homo sapiens) (UniProt Q15759); details: at 0.1 µM
[7] = target: Mitogen-activated protein kinase 11 (Homo sapiens) (UniProt Q15759); details: at 1 µM
[8] = target: T1, Mitogen-activated protein kinase 13 (Homo sapiens) (UniProt O15264); details: at 0.1 µM
T1 sequence (whole entry): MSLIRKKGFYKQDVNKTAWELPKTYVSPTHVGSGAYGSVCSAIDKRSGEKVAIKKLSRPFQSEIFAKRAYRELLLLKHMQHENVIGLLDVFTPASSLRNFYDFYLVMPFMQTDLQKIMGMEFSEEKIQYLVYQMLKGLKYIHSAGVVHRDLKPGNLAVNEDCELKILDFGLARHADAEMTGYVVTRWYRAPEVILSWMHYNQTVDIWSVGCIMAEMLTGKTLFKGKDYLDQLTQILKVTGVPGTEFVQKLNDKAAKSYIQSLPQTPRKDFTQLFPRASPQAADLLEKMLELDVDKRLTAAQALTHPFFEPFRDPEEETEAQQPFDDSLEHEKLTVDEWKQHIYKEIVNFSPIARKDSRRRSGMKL

[9] = target: T1, Mitogen-activated protein kinase 13 (Homo sapiens); details: at 1 µM
[10] = target: T2, Mitogen-activated protein kinase 12 (Homo sapiens) (UniProt P53778); details: at 0.1 µM
T2 sequence (whole entry): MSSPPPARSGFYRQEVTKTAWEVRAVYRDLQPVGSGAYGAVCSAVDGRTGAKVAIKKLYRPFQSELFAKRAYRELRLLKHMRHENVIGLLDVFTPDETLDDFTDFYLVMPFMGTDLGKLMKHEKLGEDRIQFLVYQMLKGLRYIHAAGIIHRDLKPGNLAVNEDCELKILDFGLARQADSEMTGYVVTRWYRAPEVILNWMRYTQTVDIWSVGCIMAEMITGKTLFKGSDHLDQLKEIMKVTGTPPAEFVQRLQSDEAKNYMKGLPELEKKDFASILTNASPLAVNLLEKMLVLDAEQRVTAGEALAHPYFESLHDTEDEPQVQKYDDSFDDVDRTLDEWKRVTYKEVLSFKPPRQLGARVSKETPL

[11] = target: T2, Mitogen-activated protein kinase 12 (Homo sapiens); details: at 1 µM
[12] = target: SRSF protein kinase 1 (Homo sapiens) (UniProt Q96SB4); details: at 0.1 µM
[13] = target: SRSF protein kinase 1 (Homo sapiens) (UniProt Q96SB4); details: at 1 µM
[14] = target: Phosphatidylinositol 4,5-bisphosphate 3-kinase catalytic subunit alpha isoform (Homo sapiens) (UniProt P42336); details: at 0.1 µM
[15] = target: Phosphatidylinositol 4,5-bisphosphate 3-kinase catalytic subunit alpha isoform (Homo sapiens) (UniProt P42336); details: at 1 µM
[16] = target: T3, Phosphatidylinositol 4,5-bisphosphate 3-kinase catalytic subunit delta isoform (Homo sapiens) (UniProt O00329); details: at 0.1 µM
T3 sequence (whole entry): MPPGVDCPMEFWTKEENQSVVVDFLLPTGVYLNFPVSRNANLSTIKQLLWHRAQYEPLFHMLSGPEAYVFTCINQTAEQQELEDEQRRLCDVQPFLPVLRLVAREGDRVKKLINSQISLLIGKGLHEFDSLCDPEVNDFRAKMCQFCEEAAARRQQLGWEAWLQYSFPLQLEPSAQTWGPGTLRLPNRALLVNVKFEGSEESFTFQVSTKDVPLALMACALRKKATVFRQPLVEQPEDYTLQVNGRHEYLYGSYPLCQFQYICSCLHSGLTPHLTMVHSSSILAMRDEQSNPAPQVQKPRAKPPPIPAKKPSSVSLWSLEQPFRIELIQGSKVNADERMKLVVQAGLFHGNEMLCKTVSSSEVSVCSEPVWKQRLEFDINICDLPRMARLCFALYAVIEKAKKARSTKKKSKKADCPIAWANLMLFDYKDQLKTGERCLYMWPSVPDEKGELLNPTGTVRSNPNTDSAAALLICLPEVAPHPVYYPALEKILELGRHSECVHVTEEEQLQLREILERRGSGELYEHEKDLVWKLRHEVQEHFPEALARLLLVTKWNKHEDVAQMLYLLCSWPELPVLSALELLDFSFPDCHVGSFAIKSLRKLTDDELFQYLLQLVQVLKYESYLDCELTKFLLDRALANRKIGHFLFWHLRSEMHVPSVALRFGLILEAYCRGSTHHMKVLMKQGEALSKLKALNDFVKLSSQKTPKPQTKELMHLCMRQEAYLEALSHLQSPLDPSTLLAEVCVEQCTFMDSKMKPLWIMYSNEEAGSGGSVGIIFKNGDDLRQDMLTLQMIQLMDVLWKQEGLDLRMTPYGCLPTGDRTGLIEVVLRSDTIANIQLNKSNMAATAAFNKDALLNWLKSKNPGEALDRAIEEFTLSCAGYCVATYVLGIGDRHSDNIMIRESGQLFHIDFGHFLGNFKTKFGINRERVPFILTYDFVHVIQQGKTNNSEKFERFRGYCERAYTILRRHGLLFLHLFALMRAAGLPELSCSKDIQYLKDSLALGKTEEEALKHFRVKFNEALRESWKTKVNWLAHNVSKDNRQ

[17] = target: T3, Phosphatidylinositol 4,5-bisphosphate 3-kinase catalytic subunit delta isoform (Homo sapiens); details: at 1 µM
[18] = target: Phosphatidylinositol 4-kinase beta (Homo sapiens) (UniProt Q9UBF8); details: at 0.1 µM
[19] = target: Phosphatidylinositol 4-kinase beta (Homo sapiens) (UniProt Q9UBF8); details: at 1 µM
[20] = target: Sphingosine kinase 1 (Homo sapiens) (UniProt Q9NYA1); details: at 0.1 µM;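 further: mean percent inhibition of SPHK1 activity, measured within the GSK PKIS screening panel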
Chain of Sphingosine kinase 1 (Homo sapiens) (Q9NYA1 whole entry): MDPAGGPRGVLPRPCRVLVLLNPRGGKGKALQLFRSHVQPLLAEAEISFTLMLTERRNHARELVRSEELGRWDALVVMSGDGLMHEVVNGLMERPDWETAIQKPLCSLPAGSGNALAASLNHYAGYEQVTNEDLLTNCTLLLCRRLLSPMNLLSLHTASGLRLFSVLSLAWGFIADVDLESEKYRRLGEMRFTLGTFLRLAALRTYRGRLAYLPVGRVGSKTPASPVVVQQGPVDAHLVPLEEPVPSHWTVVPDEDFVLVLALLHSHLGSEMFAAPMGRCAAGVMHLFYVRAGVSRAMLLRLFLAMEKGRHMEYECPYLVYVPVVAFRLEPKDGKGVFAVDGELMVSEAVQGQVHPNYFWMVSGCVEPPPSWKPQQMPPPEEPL

Chain of Phosphatidylinositol 4,5-bisphosphate 3-kinase catalytic subunit alpha isoform (Homo sapiens) (P42336 whole entry, canonical isoform): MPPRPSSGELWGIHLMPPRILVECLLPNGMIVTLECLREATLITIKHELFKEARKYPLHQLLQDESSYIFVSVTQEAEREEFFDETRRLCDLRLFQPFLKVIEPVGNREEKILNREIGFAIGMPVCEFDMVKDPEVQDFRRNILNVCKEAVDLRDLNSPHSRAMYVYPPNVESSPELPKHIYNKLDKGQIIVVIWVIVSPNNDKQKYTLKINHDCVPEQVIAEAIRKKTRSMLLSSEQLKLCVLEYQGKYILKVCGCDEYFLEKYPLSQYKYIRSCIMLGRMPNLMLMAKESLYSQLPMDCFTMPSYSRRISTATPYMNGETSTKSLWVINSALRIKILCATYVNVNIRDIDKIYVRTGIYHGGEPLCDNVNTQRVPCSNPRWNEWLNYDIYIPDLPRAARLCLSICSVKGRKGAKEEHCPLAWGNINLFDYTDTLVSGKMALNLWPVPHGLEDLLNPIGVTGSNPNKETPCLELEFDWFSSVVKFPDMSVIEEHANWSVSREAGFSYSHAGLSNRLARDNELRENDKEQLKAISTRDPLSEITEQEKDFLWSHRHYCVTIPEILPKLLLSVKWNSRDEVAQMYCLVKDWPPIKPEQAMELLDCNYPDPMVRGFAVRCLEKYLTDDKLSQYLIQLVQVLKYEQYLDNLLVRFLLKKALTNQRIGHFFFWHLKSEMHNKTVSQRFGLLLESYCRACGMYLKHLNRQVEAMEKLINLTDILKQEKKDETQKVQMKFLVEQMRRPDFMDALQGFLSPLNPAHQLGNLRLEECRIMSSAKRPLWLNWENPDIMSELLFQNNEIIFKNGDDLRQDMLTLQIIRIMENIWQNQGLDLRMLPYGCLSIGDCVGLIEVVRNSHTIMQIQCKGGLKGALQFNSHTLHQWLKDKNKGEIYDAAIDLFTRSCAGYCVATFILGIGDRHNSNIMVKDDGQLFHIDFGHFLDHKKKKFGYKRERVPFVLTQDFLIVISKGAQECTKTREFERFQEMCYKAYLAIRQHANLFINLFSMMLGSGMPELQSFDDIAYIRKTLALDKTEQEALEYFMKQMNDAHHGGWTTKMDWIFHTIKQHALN
Chain of Mitogen-activated protein kinase 3 (Homo sapiens) (P27361 whole entry): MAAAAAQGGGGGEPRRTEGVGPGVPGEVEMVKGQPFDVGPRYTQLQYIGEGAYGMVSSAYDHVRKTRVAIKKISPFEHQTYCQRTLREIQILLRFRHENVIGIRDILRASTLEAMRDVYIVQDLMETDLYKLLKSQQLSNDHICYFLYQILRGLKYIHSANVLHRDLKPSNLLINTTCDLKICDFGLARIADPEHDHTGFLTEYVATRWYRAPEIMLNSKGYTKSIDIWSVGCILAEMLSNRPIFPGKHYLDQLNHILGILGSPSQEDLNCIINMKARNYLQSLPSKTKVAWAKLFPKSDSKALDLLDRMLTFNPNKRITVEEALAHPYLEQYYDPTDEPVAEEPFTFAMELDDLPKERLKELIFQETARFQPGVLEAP
Chain of SRSF protein kinase 3 (Homo sapiens) (Q9UPE1 whole entry): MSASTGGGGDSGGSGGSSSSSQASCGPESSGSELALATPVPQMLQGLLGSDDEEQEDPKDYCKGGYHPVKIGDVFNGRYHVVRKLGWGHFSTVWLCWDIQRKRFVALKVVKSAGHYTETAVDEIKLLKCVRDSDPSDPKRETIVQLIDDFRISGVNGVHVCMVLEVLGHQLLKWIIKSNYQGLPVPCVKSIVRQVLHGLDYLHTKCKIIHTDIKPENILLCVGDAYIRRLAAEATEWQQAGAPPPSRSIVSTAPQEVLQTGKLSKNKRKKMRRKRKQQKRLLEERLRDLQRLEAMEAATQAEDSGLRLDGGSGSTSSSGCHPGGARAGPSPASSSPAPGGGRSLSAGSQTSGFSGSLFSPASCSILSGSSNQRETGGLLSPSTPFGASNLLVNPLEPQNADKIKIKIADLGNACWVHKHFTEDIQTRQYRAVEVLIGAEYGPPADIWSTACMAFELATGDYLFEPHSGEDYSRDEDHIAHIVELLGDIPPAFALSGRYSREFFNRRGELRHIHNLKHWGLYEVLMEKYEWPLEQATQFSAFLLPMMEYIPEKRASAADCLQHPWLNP
Chain of Mitogen-activated protein kinase 14 (Homo sapiens) (Q16539 whole entry): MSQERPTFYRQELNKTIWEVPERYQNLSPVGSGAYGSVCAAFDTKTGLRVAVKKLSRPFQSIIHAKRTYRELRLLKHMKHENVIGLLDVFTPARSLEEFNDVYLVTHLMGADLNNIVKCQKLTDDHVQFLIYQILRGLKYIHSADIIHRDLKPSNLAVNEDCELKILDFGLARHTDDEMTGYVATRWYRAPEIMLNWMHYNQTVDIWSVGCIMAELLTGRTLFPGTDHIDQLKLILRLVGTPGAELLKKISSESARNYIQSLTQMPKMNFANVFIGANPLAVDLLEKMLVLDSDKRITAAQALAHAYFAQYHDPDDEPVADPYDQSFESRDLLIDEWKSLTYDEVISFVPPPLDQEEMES
Chain of SRSF protein kinase 1 (Homo sapiens) (Q96SB4 whole entry, canonical isoform): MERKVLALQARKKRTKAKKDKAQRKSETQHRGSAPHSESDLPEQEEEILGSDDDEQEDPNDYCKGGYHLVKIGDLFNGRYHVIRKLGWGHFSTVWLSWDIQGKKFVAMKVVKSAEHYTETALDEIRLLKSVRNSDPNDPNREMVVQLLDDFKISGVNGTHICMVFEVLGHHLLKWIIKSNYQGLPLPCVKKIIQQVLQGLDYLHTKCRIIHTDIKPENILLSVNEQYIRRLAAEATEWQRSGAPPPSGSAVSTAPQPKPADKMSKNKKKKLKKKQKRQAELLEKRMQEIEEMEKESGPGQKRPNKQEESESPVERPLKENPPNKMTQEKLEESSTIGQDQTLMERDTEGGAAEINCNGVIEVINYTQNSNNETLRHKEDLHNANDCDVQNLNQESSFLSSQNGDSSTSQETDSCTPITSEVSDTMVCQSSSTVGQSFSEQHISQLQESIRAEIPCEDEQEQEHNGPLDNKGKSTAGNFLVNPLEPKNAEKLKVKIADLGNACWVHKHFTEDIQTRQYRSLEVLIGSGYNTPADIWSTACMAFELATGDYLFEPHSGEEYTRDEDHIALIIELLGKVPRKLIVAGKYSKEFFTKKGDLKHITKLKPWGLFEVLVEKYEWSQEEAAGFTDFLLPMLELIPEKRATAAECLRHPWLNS
Chain of Phosphatidylinositol 4-kinase beta (Homo sapiens) (Q9UBF8 2-816 limits assumed): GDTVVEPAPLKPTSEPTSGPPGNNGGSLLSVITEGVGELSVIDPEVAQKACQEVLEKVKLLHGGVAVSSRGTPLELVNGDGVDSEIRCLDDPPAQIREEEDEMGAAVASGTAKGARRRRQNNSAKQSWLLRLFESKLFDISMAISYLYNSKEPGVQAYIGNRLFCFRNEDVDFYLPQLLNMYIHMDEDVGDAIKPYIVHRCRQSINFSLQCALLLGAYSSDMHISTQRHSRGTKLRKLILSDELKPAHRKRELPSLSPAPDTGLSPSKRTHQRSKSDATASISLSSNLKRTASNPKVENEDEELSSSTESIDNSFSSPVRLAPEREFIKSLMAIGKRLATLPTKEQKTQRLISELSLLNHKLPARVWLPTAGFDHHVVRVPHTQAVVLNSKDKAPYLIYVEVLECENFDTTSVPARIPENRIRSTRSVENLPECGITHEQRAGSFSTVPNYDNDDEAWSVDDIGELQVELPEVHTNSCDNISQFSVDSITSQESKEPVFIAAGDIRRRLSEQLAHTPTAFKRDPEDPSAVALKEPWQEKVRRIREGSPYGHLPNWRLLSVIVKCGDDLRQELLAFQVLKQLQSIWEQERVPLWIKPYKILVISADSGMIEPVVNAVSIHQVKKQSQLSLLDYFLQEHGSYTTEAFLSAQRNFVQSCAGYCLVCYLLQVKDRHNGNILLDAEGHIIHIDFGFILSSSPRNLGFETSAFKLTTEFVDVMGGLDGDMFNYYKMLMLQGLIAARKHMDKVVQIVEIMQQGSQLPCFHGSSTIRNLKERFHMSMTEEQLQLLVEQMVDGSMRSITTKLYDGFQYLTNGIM
Chain of Mitogen-activated protein kinase 11 (Homo sapiens) (Q15759 whole entry): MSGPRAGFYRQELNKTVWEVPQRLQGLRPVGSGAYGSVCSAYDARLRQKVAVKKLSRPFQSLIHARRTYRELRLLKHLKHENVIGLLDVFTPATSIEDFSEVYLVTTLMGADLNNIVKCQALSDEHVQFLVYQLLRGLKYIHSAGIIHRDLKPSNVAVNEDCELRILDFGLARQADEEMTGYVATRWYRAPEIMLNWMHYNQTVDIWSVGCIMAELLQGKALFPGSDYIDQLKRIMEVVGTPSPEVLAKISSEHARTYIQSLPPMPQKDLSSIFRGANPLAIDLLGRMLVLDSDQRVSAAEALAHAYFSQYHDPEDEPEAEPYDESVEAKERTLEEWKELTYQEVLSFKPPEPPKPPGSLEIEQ

| Structure (SMILES) | inhibition [1] [%] | inhibition [2] [%] | inhibition [3] [%] | inhibition [4] [%] | inhibition [5] [%] | inhibition [6] [%] | inhibition [7] [%] | inhibition [8] [%] | inhibition [9] [%] | inhibition [10] [%] | inhibition [11] [%] | inhibition [12] [%] | inhibition [13] [%] | inhibition [14] [%] | inhibition [15] [%] | inhibition [16] [%] | inhibition [17] [%] | inhibition [18] [%] | inhibition [19] [%] | inhibition [20] [%] |
| --- | --- | --- | --- | --- | --- | --- | --- | --- | --- | --- | --- | --- | --- | --- | --- | --- | --- | --- | --- | --- |
| COc1ccccc1Nc1ncc(-c2ccccc2)o1 | 5.55 | -1.49 | 1.35 | 10.4 | 11 | 4.31 | 7.08 | 5.83 | 4.74 | 4.14 | 4.08 | -4.21 | -2.61 | 5.32 | 6.11 | 0.95 | 2.27 | -0.97 | 0.94 | 0 |
| CCc1cccc(NC(=O)Nc2ccc(Oc3ccc4nc(NC(=O)OC)[nH]c4c3)cc2)c1 | 2.79 | 1.41 | 2.28 | 2.41 | 3.05 | 1.54 | 6.14 | 0.54 | 0.33 | -0.64 | 1.54 | 0.34 | 1.37 | 0.8 | 2.44 | 0.28 | 3.23 | 5.24 | -4.52 |  |
| CCn1c(-c2nonc2N)nc2ccncc21 | 1.29 | -2.05 | -2.78 | 2.59 | 3.78 | 2.84 | 2.34 | 0.59 | 0.17 | 2.32 | 1.43 | -3.78 | -6.35 | 0.03 | 1.86 | 2.2 | 2.13 | 4.46 | -4.32 | -1.27 |
| CC1=C(C(=O)Nc2ccc3[nH]ncc3c2)C(c2ccc(F)cc2)NC(=O)N1 (centres undefined) | 3.56 | -2.61 | -0.84 | 2.74 | 6.99 | 2.94 | 3.88 | 0.78 | 2.31 | 0.89 | 1.7 | -0.16 | -1.24 | 2.51 | 5.96 | 2.41 | 3.62 | 1.44 | 1.28 | 1.05 |
| COc1cc(C=NNc2ncnc3c2cnn3-c2ccccc2)ccc1O | 1.84 | 2.22 | 4.19 | 4.51 | 10.7 | 3.59 | 9.09 | 3.08 | 7.17 | 1.85 | 5.79 | -0.73 | 0.63 | 6.59 | 15.9 | 8.17 | 18 | -0.81 | -0.12 | -0.86 |
| COc1cc2ncn(-c3cc(O[C@H](C)c4ccccc4Cl)c(C(N)=O)s3)c2cc1OC | 4.54 | -0.2 | 8.42 | 5.73 | 6.35 | 3.71 | 4.9 | 2.38 | 3.77 | 2.99 | 3.72 | 0.35 | 7.77 | 7.21 | 36.1 | 13.6 | 59.9 | 2.43 | -0.59 | 1.83 |
| COC(=O)Nc1nc2cc(Oc3ccc(NC(=O)Nc4cccc(C(=O)O)c4)cc3)ccc2[nH]1 | 2.25 | 1.98 | 3.99 | -1.1 | 1.12 | 0.94 | -1.18 | -0.17 | -0.69 | 0.51 | -0.37 | -0.09 | 3.15 | -0.54 | -3.19 | -1.33 | -1.97 | 2.72 | -1.03 | 0.94 |
| NS(=O)(=O)c1cccc(-c2ccc3c(NC(=O)C4CC4)n[nH]c3c2)c1 | -0.05 | -0.57 | -6.73 | 6.37 | 9.34 | 1.5 | 5.3 | -0.02 | -0.14 | -0.74 | -1.58 | 1.47 | 1.47 | 2.99 | 3.6 | 7.35 | 8.71 | 1.29 | -3.98 | 0.58 |
| Nc1ncnc2occ(-c3ccc(NC(=O)Nc4cc(C(F)(F)F)cc(C(F)(F)F)c4)cc3)c12 | 2.23 | 1.52 | -0.42 | 2.48 | 11 | 0.21 | 8.68 | -0.42 | 14.5 | -0.95 | 10.2 | -0.82 | 0.68 | 0.61 | 2.7 | 2.62 | 3.45 | 1.16 | 2.78 | 0.12 |
| NS(=O)(=O)c1ccc(N/N=C2\C(=O)Nc3ccc(C(=O)NCCc4c[nH]cn4)cc32)cc1 | 7.89 | 1.31 | -0.05 | 5.71 | 8.13 | 3.37 | 6.34 | -1.15 | 4.35 | 4.17 | 2.64 | -1.35 | -0.63 | 2.2 | 4.76 | 1.71 | 2.03 | -6.38 | -1.44 | -1.35 |
| O=C1NC(=O)C(c2cccc(Cl)c2)=C1Nc1ccc(O)c(Cl)c1 | 2.28 | -0.01 | 2.47 | 1.38 | 8.66 | 1.96 | 4.99 | 0.26 | 0.3 | -0.58 | 0.35 | -2.71 | -4.83 | -1.72 | 5.36 | 0.8 | 4.17 | -4.92 | 1.17 | 1.58 |
| Cc1cc(O)cc(C)c1/C=C/c1cncc(-c2nn[nH]n2)c1 | 5.1 | 0.25 | -0.18 | 8.41 | 12.6 | 3.52 | 3.01 | 3.42 | 5.1 | 1.46 | 3.07 | -1.87 | -2.36 | 3.19 | 5.13 | 2.19 | 6.52 | -5.96 | -0.98 | 0.56 |
| CC1=C(C(=O)Nc2ccc3[nH]ncc3c2)C(c2ccc(Cl)c(Cl)c2)CC(=O)N1 (centres undefined) | 14.6 | -0.02 | 1.57 | 1.46 | 4.94 | 0.46 | 0.24 | -0.61 | 2.05 | -0.46 | 1.19 | -1.56 | -3.22 | -0.33 | -0.79 | 0.18 | 1.04 | 0.44 | -1.19 | 0.43 |
